In assay [1] the target is Dual specificity protein kinase CLK3 (Homo sapiens) (UniProt P49761). The settings on record: at 1 µM.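 Also: each value is the mean inhibition of CLK3.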
The target in assay [2] is Dual specificity tyrosine-phosphorylation-regulated kinase 1A (Homo sapiens) (UniProt Q13627). The settings on record: at 0.1 µM.
The target is the same in assay [3]. To be noted: at 1 µM.
In assay [4] the target is Dual specificity tyrosine-phosphorylation-regulated kinase 1B (Homo sapiens) (UniProt Q9Y463). The settings on record: at 0.1 µM.
The target is the same in assay [5]. To be noted: at 1 µM.
Assay [6] has as its target T1, Dual specificity tyrosine-phosphorylation-regulated kinase 2 (Homo sapiens) (UniProt Q92630).
T1 sequence (whole entry): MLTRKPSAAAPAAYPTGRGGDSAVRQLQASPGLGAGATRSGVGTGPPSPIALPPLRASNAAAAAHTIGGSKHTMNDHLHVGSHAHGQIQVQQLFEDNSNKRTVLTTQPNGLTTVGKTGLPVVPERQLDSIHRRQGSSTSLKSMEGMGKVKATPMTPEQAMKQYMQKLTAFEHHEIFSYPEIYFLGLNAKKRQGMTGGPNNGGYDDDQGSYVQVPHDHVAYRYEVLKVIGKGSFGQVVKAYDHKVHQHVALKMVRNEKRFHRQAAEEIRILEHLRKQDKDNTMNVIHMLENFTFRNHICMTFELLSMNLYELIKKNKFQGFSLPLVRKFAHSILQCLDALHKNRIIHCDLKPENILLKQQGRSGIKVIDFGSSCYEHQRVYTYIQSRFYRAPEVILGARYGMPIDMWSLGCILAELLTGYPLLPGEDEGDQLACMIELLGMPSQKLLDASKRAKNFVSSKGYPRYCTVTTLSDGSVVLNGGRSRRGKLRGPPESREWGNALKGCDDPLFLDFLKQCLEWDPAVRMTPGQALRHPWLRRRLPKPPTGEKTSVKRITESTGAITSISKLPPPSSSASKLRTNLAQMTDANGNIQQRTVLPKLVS
The settings on record: at 0.1 µM.

The target of assay [7] is T1, Dual specificity tyrosine-phosphorylation-regulated kinase 2 (Homo sapiens). The settings on record: at 1 µM.
Assay [8] concerns the target Glycogen synthase kinase-3 alpha (Homo sapiens) (UniProt P49840). To be noted: at 0.1 µM.
Assay [9] has the same target. To be noted: at 1 µM.
Assay [10] addresses Glycogen synthase kinase-3 beta (Homo sapiens) (UniProt P49841). To be noted: at 0.1 µM.
The target is the same in assay [11]. The settings on record: at 1 µM.
Assay [12] deals with Homeodomain-interacting protein kinase 1 (Homo sapiens) (UniProt Q86Z02). The settings on record: at 0.1 µM.
The target is the same in assay [13]. The settings on record: at 1 µM.
For assay [14], the target named is T2, Homeodomain-interacting protein kinase 4 (Homo sapiens) (UniProt Q8NE63).
T2 sequence (whole entry): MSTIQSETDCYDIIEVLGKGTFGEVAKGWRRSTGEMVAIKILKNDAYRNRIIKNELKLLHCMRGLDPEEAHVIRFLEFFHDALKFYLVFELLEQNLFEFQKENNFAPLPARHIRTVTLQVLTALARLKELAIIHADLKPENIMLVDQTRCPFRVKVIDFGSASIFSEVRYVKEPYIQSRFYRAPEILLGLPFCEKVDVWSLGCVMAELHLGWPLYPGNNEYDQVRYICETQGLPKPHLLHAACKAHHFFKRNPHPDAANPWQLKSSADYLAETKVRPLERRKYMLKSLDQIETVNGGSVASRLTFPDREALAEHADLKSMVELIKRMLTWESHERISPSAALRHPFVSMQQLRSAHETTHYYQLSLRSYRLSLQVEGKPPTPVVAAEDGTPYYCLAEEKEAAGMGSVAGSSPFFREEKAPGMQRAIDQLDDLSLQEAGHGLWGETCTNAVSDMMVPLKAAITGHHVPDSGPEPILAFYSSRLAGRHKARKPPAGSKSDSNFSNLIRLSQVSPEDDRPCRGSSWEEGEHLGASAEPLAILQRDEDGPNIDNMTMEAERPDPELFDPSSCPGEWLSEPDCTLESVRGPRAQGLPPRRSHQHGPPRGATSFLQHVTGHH
To be noted: at 0.1 µM.

In assay [15] the target is T2, Homeodomain-interacting protein kinase 4 (Homo sapiens). The settings on record: at 1 µM.
Assay [16] addresses Mitogen-activated protein kinase 9 (Homo sapiens) (UniProt P45984). The settings on record: at 0.1 µM.
The target is the same in assay [17]. The settings on record: at 1 µM.
In assay [18] the target is Mitogen-activated protein kinase 1 (Homo sapiens) (UniProt P28482). To be noted: at 0.1 µM.
Assay [19] shares this target. To be noted: at 1 µM.
The target of assay [20] is Mitogen-activated protein kinase 3 (Homo sapiens) (UniProt P27361). The settings on record: at 0.1 µM.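 Also: each value is a mean inhibition figure.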

From ChEMBL document CHEMBL1961873, “Compounds: GSK PKIS; Assays: Nanosyn kinase panel” (2012) come the findings set out here.

One may read the inhibition as the drop in the measured response relative to a control, in per cent.

Sequence of Dual specificity protein kinase CLK3 (Homo sapiens) (P49761 whole entry, looked up): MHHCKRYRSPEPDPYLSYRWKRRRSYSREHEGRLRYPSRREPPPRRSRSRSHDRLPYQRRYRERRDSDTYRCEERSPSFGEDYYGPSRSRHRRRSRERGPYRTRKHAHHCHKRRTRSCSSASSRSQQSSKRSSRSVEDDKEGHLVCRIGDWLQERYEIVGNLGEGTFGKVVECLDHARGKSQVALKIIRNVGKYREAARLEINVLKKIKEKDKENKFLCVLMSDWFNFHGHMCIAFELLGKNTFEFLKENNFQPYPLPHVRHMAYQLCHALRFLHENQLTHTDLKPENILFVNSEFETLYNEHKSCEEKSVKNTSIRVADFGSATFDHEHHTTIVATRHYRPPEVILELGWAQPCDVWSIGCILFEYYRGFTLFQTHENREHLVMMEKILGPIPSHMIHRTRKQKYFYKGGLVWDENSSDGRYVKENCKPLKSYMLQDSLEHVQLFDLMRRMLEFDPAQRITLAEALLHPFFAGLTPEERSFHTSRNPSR
Sequence of Mitogen-activated protein kinase 1 (Homo sapiens) (P28482 whole entry): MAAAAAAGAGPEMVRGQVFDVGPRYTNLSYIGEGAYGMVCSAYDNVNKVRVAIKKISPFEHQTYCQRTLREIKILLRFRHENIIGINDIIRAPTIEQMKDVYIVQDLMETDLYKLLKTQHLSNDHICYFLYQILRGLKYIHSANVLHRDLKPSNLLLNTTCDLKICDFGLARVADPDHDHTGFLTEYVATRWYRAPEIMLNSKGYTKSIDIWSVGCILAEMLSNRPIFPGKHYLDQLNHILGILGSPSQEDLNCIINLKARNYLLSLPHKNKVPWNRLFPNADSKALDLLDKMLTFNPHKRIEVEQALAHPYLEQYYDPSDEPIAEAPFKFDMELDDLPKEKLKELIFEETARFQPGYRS
Sequence of Mitogen-activated protein kinase 9 (Homo sapiens) (P45984 whole entry, looked up): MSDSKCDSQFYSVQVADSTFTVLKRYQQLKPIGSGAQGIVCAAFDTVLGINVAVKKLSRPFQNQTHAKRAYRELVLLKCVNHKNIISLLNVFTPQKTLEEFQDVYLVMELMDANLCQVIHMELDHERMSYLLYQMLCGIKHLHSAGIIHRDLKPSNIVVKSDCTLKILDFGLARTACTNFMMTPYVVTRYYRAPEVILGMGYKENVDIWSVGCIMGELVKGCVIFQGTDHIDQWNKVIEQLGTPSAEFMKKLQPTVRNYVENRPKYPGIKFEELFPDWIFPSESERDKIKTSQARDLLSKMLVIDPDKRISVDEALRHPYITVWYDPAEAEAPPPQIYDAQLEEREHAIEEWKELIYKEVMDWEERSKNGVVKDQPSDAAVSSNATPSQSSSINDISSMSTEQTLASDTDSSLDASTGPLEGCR
Sequence of Homeodomain-interacting protein kinase 1 (Homo sapiens) (Q86Z02 whole entry, looked up): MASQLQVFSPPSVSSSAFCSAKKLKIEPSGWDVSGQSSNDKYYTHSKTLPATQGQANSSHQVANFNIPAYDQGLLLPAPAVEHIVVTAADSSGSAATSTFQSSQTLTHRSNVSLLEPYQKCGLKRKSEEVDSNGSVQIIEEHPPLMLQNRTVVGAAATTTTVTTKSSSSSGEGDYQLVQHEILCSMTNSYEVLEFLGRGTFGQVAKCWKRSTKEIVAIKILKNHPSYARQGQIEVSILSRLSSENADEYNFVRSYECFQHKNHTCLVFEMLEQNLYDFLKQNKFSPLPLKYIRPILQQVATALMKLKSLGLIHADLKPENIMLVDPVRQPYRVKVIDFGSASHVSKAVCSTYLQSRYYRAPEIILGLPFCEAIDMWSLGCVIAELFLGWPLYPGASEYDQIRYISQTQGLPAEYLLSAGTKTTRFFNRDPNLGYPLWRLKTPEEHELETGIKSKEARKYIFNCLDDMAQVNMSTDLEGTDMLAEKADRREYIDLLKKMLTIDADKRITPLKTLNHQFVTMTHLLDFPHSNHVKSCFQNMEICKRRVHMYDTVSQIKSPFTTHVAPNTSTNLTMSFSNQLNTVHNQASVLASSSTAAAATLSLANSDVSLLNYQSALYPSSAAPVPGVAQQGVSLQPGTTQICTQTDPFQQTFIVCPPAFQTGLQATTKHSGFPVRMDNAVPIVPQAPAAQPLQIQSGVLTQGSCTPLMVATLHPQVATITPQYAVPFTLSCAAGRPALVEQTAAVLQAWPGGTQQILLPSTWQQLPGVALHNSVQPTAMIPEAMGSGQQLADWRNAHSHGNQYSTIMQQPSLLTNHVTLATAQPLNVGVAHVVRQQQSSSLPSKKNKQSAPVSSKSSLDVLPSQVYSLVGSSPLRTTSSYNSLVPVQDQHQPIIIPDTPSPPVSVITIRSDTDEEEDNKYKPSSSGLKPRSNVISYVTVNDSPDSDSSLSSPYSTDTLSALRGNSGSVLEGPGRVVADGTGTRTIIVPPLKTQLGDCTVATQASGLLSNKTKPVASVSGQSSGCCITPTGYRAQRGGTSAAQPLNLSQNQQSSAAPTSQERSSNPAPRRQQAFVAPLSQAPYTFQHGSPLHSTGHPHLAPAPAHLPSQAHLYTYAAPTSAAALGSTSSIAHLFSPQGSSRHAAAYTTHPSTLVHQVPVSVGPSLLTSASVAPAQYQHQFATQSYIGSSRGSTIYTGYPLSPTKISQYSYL
Sequence of Glycogen synthase kinase-3 beta (Homo sapiens) (P49841 whole entry, looked up): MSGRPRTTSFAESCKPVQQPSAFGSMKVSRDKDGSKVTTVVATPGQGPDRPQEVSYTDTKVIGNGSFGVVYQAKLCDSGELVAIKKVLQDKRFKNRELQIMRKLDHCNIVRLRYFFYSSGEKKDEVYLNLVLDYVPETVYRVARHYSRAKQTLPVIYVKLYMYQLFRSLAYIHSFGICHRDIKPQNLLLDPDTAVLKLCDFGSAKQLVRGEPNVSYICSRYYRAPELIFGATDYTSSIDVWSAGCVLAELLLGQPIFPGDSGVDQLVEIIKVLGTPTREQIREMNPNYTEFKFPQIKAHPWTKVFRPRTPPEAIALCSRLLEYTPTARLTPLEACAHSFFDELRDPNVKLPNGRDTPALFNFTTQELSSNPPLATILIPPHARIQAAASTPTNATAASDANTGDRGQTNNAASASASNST
Sequence of Dual specificity tyrosine-phosphorylation-regulated kinase 1B (Homo sapiens) (Q9Y463 whole entry, looked up): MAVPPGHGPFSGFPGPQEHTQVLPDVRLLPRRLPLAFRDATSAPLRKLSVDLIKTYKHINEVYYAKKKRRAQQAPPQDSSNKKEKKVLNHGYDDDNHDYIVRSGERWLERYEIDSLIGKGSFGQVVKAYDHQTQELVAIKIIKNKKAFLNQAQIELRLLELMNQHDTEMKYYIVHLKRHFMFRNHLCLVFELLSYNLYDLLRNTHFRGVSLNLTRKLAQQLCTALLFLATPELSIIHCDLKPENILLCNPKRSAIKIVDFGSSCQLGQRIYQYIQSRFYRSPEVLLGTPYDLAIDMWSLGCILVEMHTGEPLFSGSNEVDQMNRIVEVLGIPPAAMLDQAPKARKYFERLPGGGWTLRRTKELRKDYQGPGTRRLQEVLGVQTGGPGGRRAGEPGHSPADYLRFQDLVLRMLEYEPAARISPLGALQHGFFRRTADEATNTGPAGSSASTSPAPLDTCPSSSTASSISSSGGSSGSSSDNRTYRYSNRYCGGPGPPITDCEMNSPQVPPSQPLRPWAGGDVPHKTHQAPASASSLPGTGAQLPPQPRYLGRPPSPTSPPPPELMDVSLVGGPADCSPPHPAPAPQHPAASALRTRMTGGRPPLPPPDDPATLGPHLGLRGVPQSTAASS
Sequence of Mitogen-activated protein kinase 3 (Homo sapiens) (P27361 whole entry): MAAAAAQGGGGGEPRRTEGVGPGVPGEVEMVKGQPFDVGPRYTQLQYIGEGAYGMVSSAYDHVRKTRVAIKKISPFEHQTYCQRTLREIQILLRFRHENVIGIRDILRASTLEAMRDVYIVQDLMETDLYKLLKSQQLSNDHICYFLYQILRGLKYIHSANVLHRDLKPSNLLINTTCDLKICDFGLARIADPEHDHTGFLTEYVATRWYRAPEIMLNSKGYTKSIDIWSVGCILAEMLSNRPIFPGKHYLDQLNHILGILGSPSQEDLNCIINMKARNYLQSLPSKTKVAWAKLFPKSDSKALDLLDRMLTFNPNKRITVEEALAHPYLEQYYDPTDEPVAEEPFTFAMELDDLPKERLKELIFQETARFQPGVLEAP
Sequence of Glycogen synthase kinase-3 alpha (Homo sapiens) (P49840 2-483 limits assumed): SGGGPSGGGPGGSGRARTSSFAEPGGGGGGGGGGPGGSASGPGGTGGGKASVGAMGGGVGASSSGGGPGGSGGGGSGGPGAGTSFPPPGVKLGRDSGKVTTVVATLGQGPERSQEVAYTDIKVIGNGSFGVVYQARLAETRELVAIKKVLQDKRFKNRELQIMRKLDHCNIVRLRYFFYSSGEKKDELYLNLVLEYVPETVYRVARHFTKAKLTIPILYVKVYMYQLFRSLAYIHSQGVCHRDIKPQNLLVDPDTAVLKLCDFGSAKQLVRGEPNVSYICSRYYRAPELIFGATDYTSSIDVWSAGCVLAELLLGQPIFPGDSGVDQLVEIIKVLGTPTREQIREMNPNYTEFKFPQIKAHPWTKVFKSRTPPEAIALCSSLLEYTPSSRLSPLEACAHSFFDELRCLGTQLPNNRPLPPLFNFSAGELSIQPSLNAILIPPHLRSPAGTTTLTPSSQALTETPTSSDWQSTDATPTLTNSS

Take `c1ccc(Oc2ccc(Nc3ncc(-c4ccccc4)o3)cc2)cc1`: the inhibition in assay [1] came to 1.59%; in [2], 2.14%; in [3] it was 5.29%; in assay [4], 1.51%; in [5] it was 2.84%; in assay [6] it was 0.4%. The inhibition worked out at 0.21% in assay [7]; 2% in assay [8]; 5.53% in assay [9]; 1.83% in assay [10]; 7.42% in [11]; 1.51% in assay [12]. In addition, the inhibition is 3.29% in assay [13]; -0.61% in assay [14]; 1.2% in assay [15]; 0.54% in assay [16]; 2.94% in assay [17]; -1.99% in [18]. Also, the inhibition in assay [19] is 6.11%; in assay [20], 1.01%.

Take `COc1ccc2ncn(-c3cc(O[C@H](C)c4ccccc4Cl)c(C(N)=O)s3)c2c1`: the inhibition in assay [1] was -2.47%; in assay [2] it was -1.4%; in assay [3] it was 0.78%; in assay [4], -5.09%; in assay [5] it was -1.96%; in assay [6], 2.27%. Further, the inhibition was 2.75% in assay [7]; -1.42% in [8]; 1.7% in [9]; -1.37% in [10]; -0.28% in assay [11]; -4.71% in assay [12]. Besides, the inhibition in [13] was -1.67%; in assay [14], 0.62%; in assay [15], 5.59%; in assay [16], 2.17%; in assay [17] it was -0.22%; in assay [18] it was 5.14%. Also, the inhibition in assay [19] is 4.54%; in assay [20], 4.56%.

Consider `COc1cc2ncn(-c3cc(OCc4cccs4)c(C(N)=O)s3)c2cc1OC`, for which the inhibition in assay [1] is 0.59%; in assay [2], -2.96%; in assay [3], -0.93%; in [4] it was -3.74%; in [5], -1.79%; in assay [6], 0.17%. In addition, the inhibition in assay [7] amounted to 4.35%; in assay [8], 0.28%; in assay [9] it was 6.22%; in assay [10], 0.55%; in assay [11], 7.28%; in [12], 1.93%. In addition, the inhibition in assay [13] amounted to 18.1%; in [14] it was 20.2%; in [15], 63.3%; in [16], 0.6%; in [17], 4.51%; in [18], 5.16%. Further, the inhibition was determined as 2.33% in [19] and 3.68% in assay [20].

Regarding `O=C(Nc1ccc(Oc2ccc3[nH]c(NC(=O)c4ccccc4)nc3c2)cc1)Nc1cc(C(F)(F)F)ccc1F`, the inhibition amounted to 3.71% in assay [1]; 1.94% in assay [2]; 4.75% in assay [3]; 0.86% in assay [4]; 3.47% in [5]; 2.36% in [6]. For the same compound, the inhibition was 3.65% in assay [7]; 3.49% in assay [8]; 8.16% in [9]; 3.19% in assay [10]; 7.73% in assay [11]; -0.21% in assay [12]. Also, the inhibition in assay [13] turned out to be 0.17%; in [14], 9.12%; in assay [15], 47.7%; in assay [16], 3.43%; in assay [17], 6.62%; in assay [18], 2.12%. Moreover, the inhibition in [19] was determined as 2.7%; in assay [20], 4.31%.

With `NCc1ccc(-n2c(-c3nonc3N)nc3cnccc32)cc1`, the inhibition in assay [1] is 3.13%; in [2], 8.53%; in assay [3], 37.5%; in assay [4] it was 5.66%; in [5] it was 36.4%; in [6], 3.41%. In addition, the inhibition was found to be 4.54% in assay [7]; 25.6% in assay [8]; 67% in assay [9]; 18.1% in assay [10]; 60.1% in assay [11]; 1.51% in [12]. Besides, the inhibition in [13] is 9.18%; in assay [14] it was 0.98%; in [15] it was 5.32%; in [16] it was 7.98%; in assay [17], 6.05%; in assay [18] it was 6.45%. The inhibition in assay [19] amounted to 8.32%; in assay [20], 4.41%.

As to `Cc1ccc(C(=O)NC(C)C)cc1-c1ccc(C(=O)NCC2CC2)cc1`, the inhibition is 0.67% in assay [1]; 1.18% in assay [2]; 2.28% in [3]; 3.39% in assay [4]; 3.96% in assay [5]; -2.49% in [6]. The inhibition in assay [7] was -3.21%; in assay [8], 1.52%; in assay [9], 3.31%; in [10], 1.46%; in [11], 3.01%; in assay [12] it was -2.55%. The inhibition in [13] was 1.88%; in assay [14], 0.31%; in assay [15], 3.79%; in [16] it was -1.51%; in assay [17] it was -0.22%; in assay [18] it was -3.93%. The inhibition was -4.45% in [19] and -2.87% in assay [20].

Regarding `Clc1ccc(CNc2nccc(-c3cnn4ncccc34)n2)cc1`, the inhibition was 6.69% in assay [1]; 16% in assay [2]; 58% in [3]; 28.6% in assay [4]; 74.2% in assay [5]; 0.77% in [6]. Also, the inhibition in [7] worked out at 7.51%; in [8] it was 2.42%; in assay [9], 9.8%; in [10], 2.82%; in assay [11], 11.6%; in assay [12] it was 14.8%. Further, the inhibition turned out to be 57.9% in assay [13]; 11.9% in assay [14]; 49% in assay [15]; 3.52% in [16]; 5.1% in [17]; 4.19% in [18]. For the same compound, the results for the inhibition in assay [19] and in assay [20] were 3.23% and 3.04%, respectively.
